The campaign covered roughly 300,000 compounds. About 3,600 (1.2%) were called active. The sample holds actives, similar compounds and a random draw of the others, so the mix is not that of the screen. No stated cut-off is given here; in the data, active means activation above about 30% (passing the limit was not always enough); inconclusive means no clear call, values can overlap the other calls.
Experiment: activation of beta-catenin signaling reporter – cell-based, plate reader, single point, primary screen (AID 743398);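 further: 0% = neutral control wells and 100% = positive control wells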
Conditions: Wnt/beta-catenin reporter cell assay, activator, at 9.35 µM, stronger effect = higher value
In the case of `CCOC(=O)[C@H]1Nc2ccc(Cl)cc2[C@@H]2[C@H]1C1CC(c3ccccc31)N2C(=O)OCc1ccccc1` (stereo partly drawn), the activation is reported as -1.09% (inactive). For `COc1cccc(/C=C/c2ccc3ccccc3n2)c1OC(C)=O`, the activation was -2.71% (inactive). In the case of `O=C(O)c1ccccc1CSc1nc2ccccc2s1`, the activation is reported as 2.11% (inactive). For `Nc1ccc(-c2nnc(-c3ccccc3)o2)cc1`, the activation was 2.79% (inactive). For `Cc1c(C(=O)N2CCCc3ccccc32)sc2nc(-c3ccccc3)cn12`, the activation was 51.4% (active). With `O=C1/C(=C/c2cccs2)CCc2ccccc21` the activation was 24.6% (inactive). For `CC(C)c1ccc(/C=C/C(=O)NCCCN2CCOCC2)cc1`, the activation was -3.21% (inactive). In the case of `Cn1c(=O)c2cc(NC(=O)NCCc3cccs3)ccc2n1Cc1cccc(C(F)(F)F)c1`, the activation is reported as -1.78% (inactive). With `CCOC(=O)[C@]12CCCC=C1N(CCC1=CCCCC1)C(=O)[C@H](CC(=O)N1CCN(C(=O)c3ccco3)CC1)C2` the activation was -1.88% (inactive). For `COCCCn1c(C(=O)NC2CCCCC2)cc2c(=O)n3cccc(C)c3nc21`, the activation was -1.3% (inactive). With `COc1cccc(-c2cc(CNC(=O)[C@@H](Cc3ccccc3)NC(=O)[C@H]3O[C@@H](n4cnc(C(N)=O)n4)[C@H](O)[C@@H]3O)no2)c1` the activation was -3.63% (inactive). With `O=C(NCCCN1CCOCC1)c1cc(-c2ccccc2F)no1` the activation was 3.67% (inactive). With `CC(=O)C1=C(C)N(Cc2ccc(Cl)cc2)C(=S)NC1c1ccc(F)cc1` (stereo not drawn) the activation was -10% (inactive). In the case of `Cc1ccc(S(=O)(=O)N2[C@@H](Cc3ccccc3)CO[C@H]2CC(=O)OCc2ccccc2)cc1`, the activation is reported as -1.94% (inactive). With `CCN(CC)CCCNC(=O)COc1ccc2oc3c(c2c1)CCCC3` the activation was -0.131% (inactive). In the case of `CC(=O)c1ccc(-c2cnc3c(NC=O)cc(-c4cccc(NS(C)(=O)=O)c4)cn23)cc1`, the activation is reported as 1.57% (inactive). In the case of `O=[N+]([O-])c1cc(Br)c(O)c(/C=N/Nc2nc3ccccc3s2)c1`, the activation is reported as 8.44% (inactive). With `CCOC(=O)C1=C(CC)Nc2ccccc2N=C1N` the activation was 38.3% (active). For `O=C(NNC(=O)c1cc2c(s1)CCCC2)c1ccccc1`, the activation was 27.6% (inactive). For `COC(=O)c1cc2c(c3c4cc(F)ccc4n(S(=O)(=O)c4ccccc4)c13)C(=O)N(Cc1ccccc1OC)C2`, the activation was -6.32% (inactive). For `CCc1nc2c(OCCOc3ccccc3)cccn2c1N(C)C(=O)c1cccs1`, the activation was -2.69% (inactive). With `C[C@@H]1CN([C@@H](C)CO)C(=O)CCCn2nncc2CO[C@@H]1CN(C)S(=O)(=O)c1ccc(-c2ccccc2)cc1` the activation was -3.45% (inactive). With `Nc1[nH]c(C(=O)c2ccccc2)c(-c2ccc(Cl)cc2Cl)c1C(=O)c1ccccc1` the activation was 3.74% (inactive). With `COc1ccccc1C(=O)N1O[C@]23C=C[C@]14C[C@@H](O)CC[C@]4(C)C2CC[C@]1(C)[C@@H]([C@H](C)/C=C/[C@H](C)C(C)C)CC[C@H]13` (stereo partly drawn) the activation was -2.64% (inactive). In the case of `O=C(NCC(=O)N1CCCCCCC1)c1ccccc1Cl`, the activation is reported as 12.1% (inactive). With `COc1ccc(OC)c(NC(=O)C2CCCN2S(=O)(=O)c2ccc3c(c2)CC(C)N3C(C)=O)c1` (stereo not drawn) the activation was -5.88% (inactive). For `Cn1c(=NC(=O)C2CC2)sc2cc(F)cc(F)c21`, the activation was 7.6% (inactive). For `CC1CCCN(c2cccc3c2S(=O)(=O)N(Cc2ccc(F)cc2)[C@@H](C)[C@H](c2ccccc2)O3)C1` (stereo partly drawn), the activation was -2.02% (inactive). For `O=C(NCCOc1ccccc1)N1[C@H]2CC[C@@H]1C=C(c1ccc(F)cc1OCc1ccccc1)C2`, the activation was -5.01% (inactive). With `CCOC(=O)CNC(=O)N(C)[C@H]1C[C@H]2c3[nH]c4c(-c5ccc6c(c5)OCO6)cccc4c3CCN2C(=O)[C@H]1[C@H](C)O` the activation was -4.82% (inactive). With `COc1ccc(OCc2cc(C(=O)N3CCCC3)no2)c2ccccc12` the activation was 43% (active). For `CC1(C)OC(=O)C2=C(C[C@@H](C3CCCC3)O[C@@H]2c2ccc(Cl)cc2)O1`, the activation was -1.11% (inactive). In the case of `Cc1ccc(S(=O)(=O)NCCC(=O)Nc2cccc(S(N)(=O)=O)c2)cc1C`, the activation is reported as -1.96% (inactive). With `O=C(COc1ccc2oc3c(c2c1)CCCC3)Nc1ccccn1` the activation was 39.6% (active). With `CN1CCN(c2ccc3c(c2)OC[C@H](Cc2ccccc2)NS3(=O)=O)CC1` the activation was -3.42% (inactive). With `O=C(CSc1ccc([N+](=O)[O-])cn1)Nc1ccc(N2CCOCC2)cc1` the activation was 34.8% (active). For `Clc1ccc(Nc2nc(-c3cccs3)cs2)nc1`, the activation was 25.2% (inactive). With `CN(C)c1ccnc2sc(C(=O)c3ccccc3)c(N)c12` the activation was 79.3% (active). With `O=C(/C=C/c1ccc(N2CCOCC2)cc1)c1ccccc1` the activation was 38.7% (active). In the case of `CCOc1cc(/C=C2/C(=N)N3OC(C)=CC3=NC2=O)ccc1OC`, the activation is reported as 39.2% (active). For `COc1ccc(-c2cc(C(=O)NCCCn3ccnc3)no2)cc1`, the activation was 6.05% (inactive). With `COc1cccc(NC(=O)Nc2ccc(F)cc2)c1` the activation was 4.29% (inactive). For `O=C(COC(=O)c1ccccc1)c1ccc2c(c1)OCCO2`, the activation was -3.49% (inactive). In the case of `Cc1cc(C(=O)COc2ccc(Br)cc2F)c(C)n1C1CC1`, the activation is reported as 35.3% (active). For `O=S(=O)(Nc1ccc2cn[nH]c2c1)c1ccccc1`, the activation was -1.72% (inactive). With `O=C(Nc1ccc(NC(=O)c2ccccc2F)cc1)c1ccccc1F` the activation was -1.97% (inactive). With `CS(=O)(=O)N1CCC(C(=O)N2CCN(c3ccccc3)CC2)CC1` the activation was -0.44% (inactive). For `O=C(Cc1ccc([N+](=O)[O-])cc1)NCCS(=O)(=O)N1CCN(c2ccccc2)CC1`, the activation was -2.6% (inactive). In the case of `Cc1ccc(C(=O)Nc2ccn(C)n2)cc1`, the activation is reported as 55.8% (active). For `COc1cc(/C=C2/C(=O)ON=C2C)ccc1OCc1cccc(F)c1`, the activation was 13.4% (inactive). In the case of `Cc1ccc(NC(=O)Nc2nnc(-c3ccncc3)s2)cc1`, the activation is reported as 0.919% (inactive). In the case of `Cc1ccc(Cc2c(-c3ccc(Cl)cc3)nc3c4ccccc4ccn23)cc1`, the activation is reported as -0.0465% (inactive). With `Cc1[nH]c2ccccc2c1CC(=O)Nc1ccc(Nc2cccnc2)c(-c2cccc(Cl)c2)c1` the activation was -2.14% (inactive). With `COC(=O)[C@]12C[C@H](CC(=O)NCc3cccc(C(F)(F)F)c3)C(=O)N(Cc3ccc4c(c3)OCO4)C1=C[C@H](COCc1ccccc1)O[C@@H]2C` the activation was -11.9% (inactive). For `CC1(Oc2cccc(F)c2)CCN(Cc2ccccc2OC(F)F)C1` (stereo not drawn), the activation was 0.111% (inactive). For `Cc1cc(C)nc(Nc2cc([N+](=O)[O-])ccc2C)n1`, the activation was -0.166% (inactive). With `COc1ccc(-c2csc(Nc3cccc(C)n3)n2)cc1OC` the activation was 50% (active). In the case of `COCOc1cccc(CN2CCC(C)(Oc3ccc(SC)cc3)C2)c1` (stereo not drawn), the activation is reported as 0.071% (inactive).

From PubChem BioAssay AID743398 (Broad Institute, 2014)
